From the supplement of paper PMC6555819

What was measured:
Test in all cases: PBM binding z-score (relative to random genomic background probes); higher = stronger binding; sequences stand for … in GC…GCGATTGACAGCGTAGAATGAAGG
[1] = test system: FXR:RXRa (NR concentration 270 nM, RXRa partner concentration 90 nM)
Outline: (§1)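 Custom Agilent 4×180K protein-binding microarrays carried double-stranded probes, each with a 34-nt variable region. These regions held direct-repeat seeds, single-nucleotide variants, half-site ablations and random human genomic background sequences. Ligand-free nuclear receptor dimers were incubated on the arrays for 1 h, antibodies against each partner (one per run) detected binding, and scanned fluorescence was regression-normalized. Binding z-scores take the random background probes as reference.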

[2] = test system: LXRa:RXRa (NR concentration 270 nM, RXRa partner concentration 90 nM)
Outline: as §1

[3] = test system: LXRa homodimer (NR concentration 270 nM)
Outline: as §1

[4] = test system: LXRb:RXRa (NR concentration 270 nM, RXRa partner concentration 90 nM)
Outline: as §1

[5] = test system: LXRb homodimer (NR concentration 270 nM)
Outline: as §1

[6] = test system: PPARa:RXRa (NR concentration 270 nM, RXRa partner concentration 90 nM)
Outline: as §1

[7] = test system: PPARg:RXRa (NR concentration 180 nM, RXRa partner concentration 90 nM)
Outline: as §1

[8] = test system: PPARg:RXRa 270nM:90nM, anti-RXR (NR concentration 270 nM, RXRa partner concentration 90 nM)
Outline: as §1

[9] = test system: PPARg:RXRa 30nM:10nM, anti-RXR (NR concentration 30 nM, RXRa partner concentration 10 nM)
Outline: as §1

[10] = test system: PPARg:RXRa 90nM:30nM, anti-RXR (NR concentration 90 nM, RXRa partner concentration 30 nM)
Outline: as §1

[11] = test system: PPARg:RXRa DBDmut IVT, anti-RXR (DBD mutation: RXRa K156A/R161A, NR concentration 270 nM, RXRa partner concentration 90 nM)
Outline: as §1

[12] = test system: PPARg:RXRa IVT, anti-PPARg (NR concentration 270 nM, RXRa partner concentration 90 nM)
Outline: as §1

[13] = test system: PPARg DBDmut:RXRa IVT, anti-PPARg (DBD mutation: PPARg1 K132A/R137A, NR concentration 270 nM, RXRa partner concentration 90 nM)
Outline: as §1

[14] = test system: PPARg DBDmut IVT, anti-PPARg (DBD mutation: PPARg1 K132A/R137A, NR concentration 270 nM)
Outline: as §1

[15] = test system: PPARg homodimer (NR concentration 180 nM)
Outline: as §1

[16] = test system: PXR:RXRa (NR concentration 270 nM, RXRa partner concentration 90 nM)
Outline: as §1

[17] = test system: PXR homodimer (NR concentration 270 nM)
Outline: as §1

[18] = test system: RARa:RXR (NR concentration 270 nM, RXRa partner concentration 90 nM)
Outline: as §1

[19] = test system: RARa homodimer (NR concentration 270 nM)
Outline: as §1

[20] = test system: RARb:RXRa (NR concentration 270 nM, RXRa partner concentration 90 nM)
Outline: as §1

Sequence	PBM binding z-score [1]	PBM binding z-score [2]	PBM binding z-score [3]	PBM binding z-score [4]	PBM binding z-score [5]	PBM binding z-score [6]	PBM binding z-score [7]	PBM binding z-score [8]	PBM binding z-score [9]	PBM binding z-score [10]	PBM binding z-score [11]	PBM binding z-score [12]	PBM binding z-score [13]	PBM binding z-score [14]	PBM binding z-score [15]	PBM binding z-score [16]	PBM binding z-score [17]	PBM binding z-score [18]	PBM binding z-score [19]	PBM binding z-score [20]
CCGACTGGGGCATAAGGTTACCAAAAGCCAGCCC	0.243	1.26	-0.202	0.884	-1.26	2.36	2.34	3.15	0.904	2.48	2.7	3.25	-0.301	-0.942	0.779	0.576	-0.64	1.73	0.0494	1.81
ATATGTAGGTTAGCTGGGGTCTTTCAGACTAGGC	1.74	0.766	0.231	1.6	0.737	2.65	2.84	2.65	0.594	1.91	6.49	5.47	0.793	0.845	0.937	1.68	0.227	0.915	0.444	0.946
ATCGAAAGGCCGAAGGTGAGTATACCCACCCGAA	-0.216	-0.00303	-0.202	-0.349	-0.732	0.657	1.25	1.31	0.275	0.738	-0.869	0.122	-0.0521	-0.507	-0.197	-0.245	-0.678	0.273	-0.544	1.04
TCGAGTAGGTTACCAATGGGGCATTCGGCTTTCT	-0.107	1.22	-0.464	0.357	-0.96	0.808	0.00688	0.931	0.855	0.717	3.25	2.7	-1.22	-1.07	0.209	-0.187	-0.566	0.111	-1.05	0.768
GCTATTAGTTGAAAGCGCAACCGAATGATTCTCG	-0.0843	-0.353	0.0981	-0.318	-0.315	-0.41	0.157	-0.0229	0.0302	-0.22	0.316	-0.176	-0.265	-0.6	0.252	-0.405	-0.357	-0.564	-0.0512	-0.343
ATCTTTAGGTAACCAAGTTCAGTGAATGCCGAAC	0.613	1.14	0.896	0.862	1.2	0.968	0.323	0.52	0.251	0.342	2.35	1.85	1.09	1.61	0.811	2.06	1.53	1	0.564	1.31
CGTCGAAGGTCAGAGAGGTCAGTGAATGCCGAGT	6.25	5.11	3.28	4.34	0.365	4.79	3.57	4.39	1.28	3.06	2.6	3.03	-0.434	-0.601	6.33	6.06	11.6	5.68	3.9	5.05
